Reference: the supplement of paper PMC12819154, “High-throughput peptide-centric local stability assay extends protein–ligand identification to membrane proteins, tissues and bacteria” (Nature Structural & Molecular Biology, 2025)

UniProt Q64459, sequence (Q64459 whole entry): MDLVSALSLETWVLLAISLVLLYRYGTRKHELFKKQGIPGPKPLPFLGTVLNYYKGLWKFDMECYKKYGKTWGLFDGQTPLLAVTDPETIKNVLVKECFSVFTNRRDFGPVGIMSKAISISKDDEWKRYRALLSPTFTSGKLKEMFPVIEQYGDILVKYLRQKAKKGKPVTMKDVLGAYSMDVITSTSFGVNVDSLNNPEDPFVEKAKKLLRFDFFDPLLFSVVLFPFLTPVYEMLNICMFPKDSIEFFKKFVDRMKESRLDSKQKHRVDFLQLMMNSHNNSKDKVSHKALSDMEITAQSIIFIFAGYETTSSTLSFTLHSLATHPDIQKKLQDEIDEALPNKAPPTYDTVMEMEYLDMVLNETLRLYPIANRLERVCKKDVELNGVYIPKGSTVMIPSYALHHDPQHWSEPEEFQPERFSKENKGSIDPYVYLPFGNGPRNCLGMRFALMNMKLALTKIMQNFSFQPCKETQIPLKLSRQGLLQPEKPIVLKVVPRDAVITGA
UniProt Q01705, sequence (Q01705 whole entry): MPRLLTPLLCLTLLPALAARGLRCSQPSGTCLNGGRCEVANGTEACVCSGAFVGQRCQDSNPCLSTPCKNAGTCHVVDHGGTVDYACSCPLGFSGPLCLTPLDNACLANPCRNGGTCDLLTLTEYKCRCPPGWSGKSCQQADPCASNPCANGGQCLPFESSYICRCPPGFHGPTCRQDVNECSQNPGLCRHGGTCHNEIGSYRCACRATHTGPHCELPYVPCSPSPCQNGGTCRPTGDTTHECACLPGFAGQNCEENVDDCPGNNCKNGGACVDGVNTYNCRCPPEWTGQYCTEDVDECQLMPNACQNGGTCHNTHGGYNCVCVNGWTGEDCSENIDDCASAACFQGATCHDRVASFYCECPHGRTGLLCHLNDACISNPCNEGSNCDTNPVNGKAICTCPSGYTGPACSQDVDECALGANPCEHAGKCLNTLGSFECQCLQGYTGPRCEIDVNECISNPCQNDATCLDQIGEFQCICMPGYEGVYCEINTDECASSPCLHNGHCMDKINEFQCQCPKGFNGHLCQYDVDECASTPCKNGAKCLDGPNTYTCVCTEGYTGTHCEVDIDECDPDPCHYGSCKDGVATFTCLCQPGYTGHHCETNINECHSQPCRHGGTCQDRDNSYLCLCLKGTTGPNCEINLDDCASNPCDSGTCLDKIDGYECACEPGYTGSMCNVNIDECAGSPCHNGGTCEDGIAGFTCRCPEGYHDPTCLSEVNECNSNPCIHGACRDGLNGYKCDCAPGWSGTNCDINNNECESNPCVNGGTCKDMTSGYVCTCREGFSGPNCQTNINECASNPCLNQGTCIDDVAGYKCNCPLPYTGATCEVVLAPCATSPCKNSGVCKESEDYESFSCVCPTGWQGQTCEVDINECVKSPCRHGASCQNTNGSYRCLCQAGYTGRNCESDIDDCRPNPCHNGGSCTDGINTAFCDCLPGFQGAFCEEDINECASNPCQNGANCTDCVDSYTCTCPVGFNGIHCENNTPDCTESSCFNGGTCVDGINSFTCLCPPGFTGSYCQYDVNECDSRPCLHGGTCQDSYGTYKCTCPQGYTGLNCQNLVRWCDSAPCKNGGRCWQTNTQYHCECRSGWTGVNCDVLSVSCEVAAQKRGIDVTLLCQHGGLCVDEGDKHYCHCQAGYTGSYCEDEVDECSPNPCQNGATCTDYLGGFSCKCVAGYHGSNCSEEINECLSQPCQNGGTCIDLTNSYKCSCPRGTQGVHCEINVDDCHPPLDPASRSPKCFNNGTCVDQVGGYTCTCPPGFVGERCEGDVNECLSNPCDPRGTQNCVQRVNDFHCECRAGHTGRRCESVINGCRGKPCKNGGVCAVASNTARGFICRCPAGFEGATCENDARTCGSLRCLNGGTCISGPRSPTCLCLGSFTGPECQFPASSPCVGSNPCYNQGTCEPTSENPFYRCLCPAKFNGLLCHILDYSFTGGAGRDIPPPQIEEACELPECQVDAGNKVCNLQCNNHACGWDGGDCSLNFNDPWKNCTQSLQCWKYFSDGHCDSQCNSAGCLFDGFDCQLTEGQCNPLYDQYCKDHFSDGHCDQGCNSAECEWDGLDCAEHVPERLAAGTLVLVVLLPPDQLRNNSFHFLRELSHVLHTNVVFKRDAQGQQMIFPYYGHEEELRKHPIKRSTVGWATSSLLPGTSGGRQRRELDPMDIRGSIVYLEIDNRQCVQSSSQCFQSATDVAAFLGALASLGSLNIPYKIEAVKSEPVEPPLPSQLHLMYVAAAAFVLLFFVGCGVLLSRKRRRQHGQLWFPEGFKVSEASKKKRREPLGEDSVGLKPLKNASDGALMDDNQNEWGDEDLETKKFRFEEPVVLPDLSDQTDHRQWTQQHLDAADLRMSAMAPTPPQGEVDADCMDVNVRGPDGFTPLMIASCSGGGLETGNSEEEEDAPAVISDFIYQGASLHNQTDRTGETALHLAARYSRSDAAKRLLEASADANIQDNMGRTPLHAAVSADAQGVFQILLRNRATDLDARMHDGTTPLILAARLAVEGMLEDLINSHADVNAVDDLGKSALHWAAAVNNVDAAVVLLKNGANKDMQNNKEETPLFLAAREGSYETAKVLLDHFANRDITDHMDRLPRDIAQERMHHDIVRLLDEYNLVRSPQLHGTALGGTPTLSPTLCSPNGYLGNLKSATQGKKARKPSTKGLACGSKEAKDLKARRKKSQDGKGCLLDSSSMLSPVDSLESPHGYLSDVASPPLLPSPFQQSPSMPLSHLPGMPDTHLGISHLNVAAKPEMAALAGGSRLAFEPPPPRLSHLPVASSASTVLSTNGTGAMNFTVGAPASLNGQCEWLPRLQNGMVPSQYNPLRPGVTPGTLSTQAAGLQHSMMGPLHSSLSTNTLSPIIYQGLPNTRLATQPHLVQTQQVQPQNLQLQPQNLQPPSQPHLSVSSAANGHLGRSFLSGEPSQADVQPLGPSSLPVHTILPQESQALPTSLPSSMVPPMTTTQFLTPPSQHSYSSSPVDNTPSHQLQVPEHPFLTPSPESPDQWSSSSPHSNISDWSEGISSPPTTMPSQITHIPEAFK
UniProt P53395, sequence (P53395 whole entry): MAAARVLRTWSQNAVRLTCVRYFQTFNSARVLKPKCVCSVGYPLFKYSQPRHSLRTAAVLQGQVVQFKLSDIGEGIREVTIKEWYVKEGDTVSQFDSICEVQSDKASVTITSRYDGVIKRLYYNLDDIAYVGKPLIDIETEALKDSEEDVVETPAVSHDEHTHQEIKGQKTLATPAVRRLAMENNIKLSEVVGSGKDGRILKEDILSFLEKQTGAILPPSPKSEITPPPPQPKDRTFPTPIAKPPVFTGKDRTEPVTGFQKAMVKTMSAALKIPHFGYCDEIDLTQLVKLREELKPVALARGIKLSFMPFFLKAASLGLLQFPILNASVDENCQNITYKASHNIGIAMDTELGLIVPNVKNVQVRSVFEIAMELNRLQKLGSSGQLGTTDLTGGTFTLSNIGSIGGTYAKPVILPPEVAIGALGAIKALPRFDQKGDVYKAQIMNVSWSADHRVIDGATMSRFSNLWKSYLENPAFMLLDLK
UniProt Q8JZY4, sequence (Q8JZY4 whole entry): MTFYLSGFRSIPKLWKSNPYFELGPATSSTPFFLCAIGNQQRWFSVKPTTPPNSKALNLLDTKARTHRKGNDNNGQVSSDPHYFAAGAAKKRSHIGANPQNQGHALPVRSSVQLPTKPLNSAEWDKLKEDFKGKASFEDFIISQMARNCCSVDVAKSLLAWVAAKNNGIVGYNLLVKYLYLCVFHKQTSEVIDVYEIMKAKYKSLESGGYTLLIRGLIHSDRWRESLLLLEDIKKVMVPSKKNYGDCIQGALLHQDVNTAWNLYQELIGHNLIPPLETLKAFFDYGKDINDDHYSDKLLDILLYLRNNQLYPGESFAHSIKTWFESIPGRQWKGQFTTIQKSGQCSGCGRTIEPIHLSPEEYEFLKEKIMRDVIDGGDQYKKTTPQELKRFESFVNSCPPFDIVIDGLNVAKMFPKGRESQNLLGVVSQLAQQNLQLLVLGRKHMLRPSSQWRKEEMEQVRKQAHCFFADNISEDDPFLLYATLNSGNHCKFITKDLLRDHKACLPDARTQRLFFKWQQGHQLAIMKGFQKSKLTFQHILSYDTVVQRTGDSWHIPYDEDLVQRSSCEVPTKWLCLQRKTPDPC
UniProt Q9D6U8, sequence (Q9D6U8 whole entry): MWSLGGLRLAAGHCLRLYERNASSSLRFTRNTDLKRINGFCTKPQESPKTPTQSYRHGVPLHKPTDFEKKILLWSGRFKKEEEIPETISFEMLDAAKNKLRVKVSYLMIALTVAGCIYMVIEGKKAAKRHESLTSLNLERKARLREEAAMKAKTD
UniProt Q03963, sequence (Q03963 whole entry): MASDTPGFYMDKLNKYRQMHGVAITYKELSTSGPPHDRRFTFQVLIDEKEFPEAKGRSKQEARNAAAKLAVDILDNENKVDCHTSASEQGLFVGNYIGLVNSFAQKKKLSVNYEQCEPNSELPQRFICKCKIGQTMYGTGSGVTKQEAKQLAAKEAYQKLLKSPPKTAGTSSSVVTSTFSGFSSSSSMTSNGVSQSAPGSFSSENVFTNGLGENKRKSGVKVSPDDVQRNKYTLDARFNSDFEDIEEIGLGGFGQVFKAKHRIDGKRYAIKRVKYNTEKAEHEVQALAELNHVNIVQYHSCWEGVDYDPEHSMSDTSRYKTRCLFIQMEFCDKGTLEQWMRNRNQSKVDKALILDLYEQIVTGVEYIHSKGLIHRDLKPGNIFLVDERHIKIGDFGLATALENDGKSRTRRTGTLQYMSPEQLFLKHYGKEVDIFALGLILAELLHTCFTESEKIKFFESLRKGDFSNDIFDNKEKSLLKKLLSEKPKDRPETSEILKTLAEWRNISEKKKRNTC

The targets below were run with CN[C@@H]1C[C@H]2O[C@@](C)([C@@H]1OC)n1c3ccccc3c3c4c(c5c6ccccc6n2c5c31)C(=O)NC4 [staurosporine] (assay: log2 fold change of tryptic peptide abundance, ligand vs vehicle (limited proteolysis) (log2 ratio); higher = more trypsin-susceptible (destabilized)). Conditions: ligand concentration: 20 uM; sample: mouse liver crude lysate; replicate design: treated separately.
Work on “UniProt P53395 (peptide sequence: DRTEPVTGFQK, peptide start residue: 251)” yielded a log2 fold change of 0.423. Work on “UniProt Q9D6U8 (peptide sequence: HESLTSLNLER, peptide start residue: 130)” yielded a log2 fold change of 0.435. With “UniProt Q03963 (peptide sequence: DLKPGNIFLVDER, peptide start residue: 376)” the log2 fold change was -1.55. “UniProt Q64459 (peptide sequence: ALLSPTFTSGK, peptide start residue: 131)” gave a log2 fold change of -0.273. Work on “UniProt Q8JZY4 (peptide sequence: YLYLCVFHK, peptide start residue: 178)” yielded a log2 fold change of 0.47. With “UniProt Q01705 (peptide sequence: QWTQQHLDAADLR, peptide start residue: 1832)” the log2 fold change was -0.742. “UniProt Q99N91 (peptide sequence: GNEYQPSNIK, peptide start residue: 50)” was tested, and the log2 fold change was 0.323.
